Experimental findings from PubChem BioAssay are described below.

Measured potencies and affinities stand elsewhere. Active and inactive are the calls of the source. No rule for the calls is given here.

In the assay the target is Plasmodium falciparum protein kinase 6 (PK6, PF3D7_1337100) (UniProt Q8IDW1). The assay is described as follows: PfPK6 kinase inhibitors, biochemical, TCAMS library (AID 1159586). The note with it: recombinant PfPK6, Kinase-Glo ATP depletion luminescence.
Chain of Plasmodium falciparum protein kinase 6 (PK6, PF3D7_1337100) (Q8IDW1 1-305): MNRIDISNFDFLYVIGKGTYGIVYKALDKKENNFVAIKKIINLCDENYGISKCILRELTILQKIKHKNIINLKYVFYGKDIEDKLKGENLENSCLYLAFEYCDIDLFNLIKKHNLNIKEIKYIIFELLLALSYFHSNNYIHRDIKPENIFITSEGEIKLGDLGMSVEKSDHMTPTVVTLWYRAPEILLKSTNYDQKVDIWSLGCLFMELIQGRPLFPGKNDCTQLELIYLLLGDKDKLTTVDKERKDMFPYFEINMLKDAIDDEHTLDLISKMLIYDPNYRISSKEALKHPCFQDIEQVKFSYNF
With `Cc1ccccc1C1CCN(C2CCC(NC(=O)/C=C/c3ccc(C(F)(F)F)cc3)CC2)CC1` (centres undefined), the outcome was inactive.

Regarding `Cc1ccoc1C(=O)Nc1ccc(-c2cccc(-c3nc4c(C)cccc4[nH]3)c2)cc1`, the outcome was inactive.

For `CCCNCc1ccc(-c2ccc(CN(C(=O)c3nn(-c4ccccc4)nc3C)C(C)CN(C)C)cc2)nc1` (centres undefined), the result was inactive.

With `O=C(Cn1c(CCc2cccc(F)c2F)nc(=O)c2ccccc21)N(Cc1ccc(-c2ccc(C(F)(F)F)cc2)cc1)C1CCN(C2=NCCS2)CC1`, the outcome was inactive.

On to `COc1cc2nc(NCCc3ccccc3)nc(NCc3nccs3)c2cc1OC`, for which the result was inactive.

Regarding `COc1ccc(-c2ccc(NC(=O)c3cccc(C#N)c3)cc2)cc1CN1CCN(C)CC1`, the result was inactive.

Turning to `O=C(/C=C/c1cccc2c1OCO2)Nc1ccnc2ccncc12`, the outcome was inactive.

Regarding `Cc1cc(N2CCN(C)CC2)nc2ccc(NC(=O)Cc3cccc(C(F)(F)F)c3)cc12`, the outcome was inactive.

`Nc1nc(N)c2c(ccc3nn(Cc4cccnc4)cc32)n1`: the outcome was inactive.

`COc1ccc(-c2ccc(NC(=O)c3cccc(C#N)c3)cc2)cc1CN1CCCC(C(N)=O)C1` (centres undefined): the result was inactive.

Take `Cc1cc2nc(-c3ccc(C(=O)NCc4ccc(Cl)c(Cl)c4)cc3)[nH]c2cc1C`: the outcome was inactive.

For `O=C(Nc1cccc(Cl)c1Cl)N[C@H]1CCN(CCCCCNC(=O)[C@@H]2C[C@H]2c2ccc(Cl)c(Cl)c2)C1`, the result was inactive.

On to `O=C(Nc1ccc(CC(=O)N2CCc3cc(Cl)c(N4CCN(C/C=C/c5ccccc5)CC4)cc32)cc1)Nc1cccc([N+](=O)[O-])c1`, for which the outcome was inactive.

On to `NC1CCCN(Cc2ccc(-c3cccc(-c4nc5ccccc5[nH]4)c3)cc2)C1` (centres undefined), for which the result was inactive.
